The results in this text go back to PubChem BioAssay AID1476 (National Center for Advancing Translational Sciences (NCATS), 2009).

Among all 200,000 compounds or so, about 4,500 (2.2%) were called active. Another 12% or so got no clear call; they are omitted. Calls come from the whole dose curve; as a rule, active = well fitted inhibition curve with a large enough effect; inconclusive = small, poorly fitted or top-dose-only effect, or effect the other way; inactive = flat fitted curve, though single readings scatter. This excerpt belongs to a sample that is enriched for actives.
Potency is the fitted concentration of half-maximal effect.

For the assay, the target named is Cruzipain (Trypanosoma cruzi) (UniProt P25779). Kind of assay: qHTS Assay for Promiscuous and Specific Inhibitors of Cruzain (without detergent).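 For max response, negative = inhibition: plate controls were enzyme without inhibitor for no effect and buffer without enzyme for full effect.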 Note: nearly all actives have a fitted effect of over 40% in size. The note with it: purified cruzain, Z-FR-AMC fluorescence, no detergent. Summed up: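 Detergent-free condition (0.00005% Triton X-100) in acetate buffer pH 5.5 with DTT. 1.5 nM enzyme and compound were pre-mixed 15 min, then 2 uM Z-FR-AMC substrate added; reaction progress from fluorescence change between first and third reads (60 s).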
Sequence of Cruzipain (Trypanosoma cruzi) (P25779 123-467 limits assumed): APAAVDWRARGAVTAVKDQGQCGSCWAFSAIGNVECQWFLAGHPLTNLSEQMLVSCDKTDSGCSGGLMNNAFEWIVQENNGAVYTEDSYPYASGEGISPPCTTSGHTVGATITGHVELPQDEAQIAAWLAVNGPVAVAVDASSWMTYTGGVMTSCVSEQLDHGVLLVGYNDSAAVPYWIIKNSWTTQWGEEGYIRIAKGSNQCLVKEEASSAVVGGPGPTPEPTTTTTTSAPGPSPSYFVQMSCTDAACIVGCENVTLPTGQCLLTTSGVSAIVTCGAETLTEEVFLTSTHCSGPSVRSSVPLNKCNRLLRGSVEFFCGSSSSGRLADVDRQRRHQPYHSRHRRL
(In qHTS, concentration-response curves come from the screen itself.)
As for `Cc1ccc2nc(COc3ccccc3NC(=O)Nc3ccc(F)c(Cl)c3)cc(=O)n2c1`, the max response, negative = inhibition was 4.26% (inactive). The same measure, in the same setting: for `Cc1ccc(-c2nc(CS(=O)(=O)CC(=O)NCc3ccccc3Cl)c(C)o2)cc1` the value was -2.75% (inactive). `O=C(OCN1C(=O)c2ccccc2C1=O)/C(=C\c1ccco1)NC(=O)c1ccccc1`: the Potency is 0.398 µM (active). With `Cc1nn(C(C)C(=O)Nc2ccc(C(C)C)cc2)c(=O)c2c1sc1ccccc12` (configuration not stated), the max response, negative = inhibition is -0.208% (inactive). For `O=C1N(Cc2ccc3c(c2)OCO3)c2ccccc2C1(O)c1c[nH]c2ccccc12` (configuration not stated), the Potency is 15.8 µM (active). Regarding `CCOC(=O)c1sc(NC(=O)CSc2nc3c(c(=O)n2-c2ccccc2)SCC3)c(C(=O)OCC)c1C`, the max response, negative = inhibition was -25.7% (inactive).

In the case of `Cc1ccc(-c2nn(-c3ccccc3)cc2/C=N/NC(=O)c2ccc3c(c2)OCO3)cc1`, the Potency is 25.1 µM (active). `Cc1ccccc1-c1nc(CS(=O)(=O)CC(=O)Nc2cc(Cl)cc(Cl)c2)c(C)o1`: the max response, negative = inhibition was -28.1% (inactive). As for `Cc1ccc(C(=O)COC(=O)c2cccc(N3C(=O)c4c(C)nc5ccccc5c4C3=O)c2)cc1C`, the Potency is 7.94 µM (active). Take `OCCNc1nc2ccccc2[nH]1`: the max response, negative = inhibition is -0.339% (inactive).

In the case of `CCOC(=O)c1c(NC(=O)COc2cc(C)ccc2C(C)C)sc(C)c1C`, the max response, negative = inhibition was 8.07% (inactive).

Consider `C/C(=C\c1ccco1)C1Nc2cccc3cccc(c23)N1`, for which the Potency was 3.16 µM (active). Take `CCOC(=O)Cn1c(N)c(C(=O)OC)sc1=S`: the max response, negative = inhibition is -4.92% (inactive).

For the molecule `COc1ccc(Cn2c(C(=O)O)c(CNCCc3cccs3)c3ccc(OC)cc32)cc1`, the max response, negative = inhibition is -3.19% (inactive). As for `CSc1nc(Nc2ccc(F)cc2)cc(-c2ccccc2)n1`, the max response, negative = inhibition was -2.64% (inactive).

Consider `O=C(Nc1nnc(S(=O)(=O)N2CCCCCC2)s1)c1cccc(Br)c1`, for which the max response, negative = inhibition was 6.01% (inactive). Regarding `O=C1CN(C(=O)Nc2ccccc2C(F)(F)F)C(c2ccccc2)c2c(sc3c2CCCC3)N1` (configuration not stated), the max response, negative = inhibition was -8.71% (inactive). For the molecule `CCOC(=O)CSc1nnc(NC(=O)c2cccc(S(=O)(=O)N3CCCCC3)c2)s1`, the Potency was 20 µM (active). `Cc1nnc(SCC(=O)N/N=C/c2cn(-c3ccccc3)nc2-c2ccc(F)cc2)n1-c1ccccc1`: the max response, negative = inhibition was -3.1% (inactive). Still for that read-out and setting: as for `Cc1ccc(CCNC(=O)c2ccc(CS(=O)(=O)Cc3cccc(C)c3)o2)cc1`, the figure is 19.9% (inactive).

In the case of `O=C1c2cccc(OCC(=O)N3N=C(c4cccs4)CC3c3ccc(F)cc3)c2CCN1Cc1ccccc1` (configuration not stated), the Potency is 12.6 µM (active).

Consider `COc1ccccc1NC(=O)CN1C(=O)c2ccccc2Sc2ccc(C(=O)N3CCCC3)cc21`, for which the max response, negative = inhibition was 4.29% (inactive). `O=C(Nc1cccc(Cl)c1)c1csnn1`: the max response, negative = inhibition was -5.33% (inactive). Still for that read-out and setting: for `CSc1cccc(NC(=O)CN2C(=O)CCc3cc(S(=O)(=O)N4CCCCC4)ccc32)c1` the value was -6.74% (inactive); for `O=C(Nc1ccc2c(c1)CCC2)c1cccc(S(=O)(=O)Nc2ccccc2Cl)c1`, -19.6% (inactive).

In the case of `Cc1ccc(Nc2nnc(SCc3ccccc3)s2)cc1`, the max response, negative = inhibition is -12.9% (inactive).

As for `CNc1nc(-c2ccccc2OC)nc2ccccc12`, the max response, negative = inhibition was -18.4% (inactive). Same read-out and setting: as for `COc1ccc(CNC(=O)CSCc2nc(-c3ccccc3F)oc2C)cc1`, the figure is -2.99% (inactive). Same read-out and setting: for `CCOCCCNC(=O)c1ccc2nc(CCc3ccccc3)oc2c1` the value was -6.83% (inactive). The same measure, in the same setting: as for `COc1ccc(CCNC(=O)CN2CCC(n3nnc4cc(F)ccc43)CC2)cc1OC`, the figure is 14.7% (inactive); as for `O=C(C(=O)N1CCc2ccccc2C1)N1CCc2ccccc2C1`, -0.495% (inactive); as for `CCOc1ccccc1C1CC(c2cccc(NS(C)(=O)=O)c2)=NN1C(=O)c1ccccc1` (configuration not stated), 4.98% (inactive). For the molecule `Cc1noc(/C=C/c2ccco2)c1S(=O)(=O)N1CCC(C(=O)Nc2ccc(Cl)cn2)CC1`, the Potency is 6.31 µM (active). With `O=C(Nc1ccc2c(c1)OCO2)c1sc2cc(Cl)ccc2c1Cl`, the Potency is 10 µM (active).

Regarding `COc1ccc(C)cc1NC(=O)C(OC(=O)c1cccc(S(=O)(=O)N(C)c2ccccc2)c1)c1ccccc1` (configuration not stated), the Potency is 7.94 µM (active).

As to `Cc1cc(C(=O)OCC(=O)Nc2nnc(C(C)C)s2)c2ccccc2n1`, the max response, negative = inhibition is -3.17% (inactive). In the case of `CNC(=O)/C(=C\C=C\c1ccccc1)NC(=O)c1ccc([N+](=O)[O-])cc1`, the max response, negative = inhibition is 1.75% (inactive). For the molecule `Clc1ccccc1CSc1nnc(-c2ccco2)c(-c2ccco2)n1`, the Potency was 15.8 µM (active). `COc1cc2c(cc1/C=C1/NC(=O)N(c3ccccc3)C1=O)OCO2`: the max response, negative = inhibition was -27.8% (inactive). Still for that read-out and setting: as for `CCN(CCCNC(=O)c1cc2cc3cc(OC)ccc3nc2s1)c1ccccc1`, the figure is 0.913% (inactive). `COc1ccccc1/C=C/c1nc(C#N)c(NC(C)c2ccccc2)o1` (configuration not stated): the max response, negative = inhibition was -27.6% (inactive).

As to `COc1ccc(Cc2nnc(NS(=O)(=O)Cc3ccccc3)s2)cc1`, the max response, negative = inhibition is -1.39% (inactive). The same measure, in the same setting: as for `Cc1ccc(-c2nnc(Nc3ccc(OCC(N)=O)cc3)c3ccccc23)cc1S(=O)(=O)NCC1CCCO1` (configuration not stated), the figure is 7.01% (inactive). `COC(=O)c1sccc1NC(=O)COc1ccc(Cl)cc1`: the max response, negative = inhibition is -7.31% (inactive). On the same count and under the same terms, as for `Cc1c(C)n(Cc2ccc(Cl)cc2)c2ccc(C(=O)NCCc3ccc(S(N)(=O)=O)cc3)cc12`, the figure is -27.4% (inactive); as for `CCOc1ccc(NC(=O)c2c(NC(=O)Cc3ccccc3)sc3c2CCC(C)C3)cc1` (configuration not stated), 1.97% (inactive); as for `CCOC(=O)c1ccc(NC(=O)CC2C(=O)N(c3cccc(OC)c3)C(=O)N2C2CCCCC2)cc1` (configuration not stated), -1.66% (inactive).

As to `CCCCCN1CC(O)=C(c2nc(-c3ccc(Cl)cc3)cs2)C1=N`, the Potency was 5.01 µM (active).

Consider `CC(C)CNS(=O)(=O)c1ccc(OCC(=O)Nc2ccc3c(c2)OCO3)c(Cl)c1`, for which the max response, negative = inhibition is -2.91% (inactive).

For `Cc1ccc(S(=O)(=O)N(CC(=O)Nc2ccc(Cl)cc2Cl)c2ccccc2C)cc1`, the max response, negative = inhibition is -29.7% (inactive). For `Cc1ccc(Nc2c(-c3ccc(Cl)cc3)nc3sccn23)c(C)c1`, the Potency is 31.6 µM (active). `O=S(=O)(NCC(c1ccccc1)N1CCc2ccccc21)c1ccccc1` (configuration not stated): the max response, negative = inhibition is 4.54% (inactive). Same read-out and setting: for `Cc1ccccc1CSc1nc(-c2ccccc2)nc2c1Cc1c(CO)cnc(C)c1O2` the value was -5.34% (inactive). Consider `COC(=O)c1ccc(NC(=O)CSc2n[nH]c(-c3ccccc3)n2)cc1`, for which the max response, negative = inhibition was -7.41% (inactive).

Regarding `CCCCCCC(=O)Nc1nc(C)c(-c2csc(Nc3cccc(OC)c3)n2)s1`, the Potency is 10 µM (active). In the case of `CCOc1ccc(NC(=O)CSc2nc3c(c(=O)n2-c2ccccc2OC)SCC3)cc1`, the max response, negative = inhibition is -2.8% (inactive).

For the molecule `CC1Cc2ccccc2N1C(=O)CSc1nc2ccccc2o1` (configuration not stated), the max response, negative = inhibition was -7.1% (inactive). As to `Cc1ccccc1CNC(=O)CCCn1nc(C)c2sc3ccccc3c2c1=O`, the Potency was 25.1 µM (active). Turning to `Cc1cc(C)c(/C=C/c2onc(C)c2S(=O)(=O)N2CCC(C(=O)Nc3ccc(Cl)cc3C)CC2)c(C)c1`, the max response, negative = inhibition was 0.507% (inactive). On the same count and under the same terms, as for `O=C(Nc1cccc([N+](=O)[O-])c1)c1ccc2c(c1)OCO2`, the figure is 4.82% (inactive); as for `COC(=O)c1ccc(C2C(C(=O)Nc3ccccc3)=C(C)Nc3nc4ccccc4n32)cc1` (configuration not stated), -6.78% (inactive); as for `OC(COc1ccc2c(c1)CCC2)CN1CCN(c2cccc(Cl)c2)CC1` (configuration not stated), 1.52% (inactive). Same read-out and setting: as for `CCN(CC)S(=O)(=O)c1ccc2c(c1)N(CC(=O)NCC(C)c1ccccc1)C(=O)CO2` (configuration not stated), the figure is 13.8% (inactive). The same measure, in the same setting: as for `C=C1c2cc(CC)ccc2NC(=O)N1c1ccc(C)cc1`, the figure is -5.5% (inactive).

Take `CCOc1ccc(S(=O)(=O)c2cn(Cc3ccccc3)c3ccc(OCC)cc3c2=O)cc1`: the max response, negative = inhibition is -17.9% (inactive). Still for that read-out and setting: for `CCCCN(CC)CCCNC(=O)c1nn(C)c2c1CS(=O)(=O)c1ccccc1-2` the value was 5.31% (inactive); for `Cc1ccc(C)c(OCC(=O)Nc2sc3c(c2C#N)CCCC3)c1C`, -0.311% (inactive). Consider `Cc1ccc(C)c(S(=O)(=O)c2nnn3c2nc(N2CCOCC2)c2sccc23)c1`, for which the max response, negative = inhibition is 0.86% (inactive). Regarding `CCc1nn(CC(=O)NCC(C)c2ccccc2)c(=O)c2cc3occc3n12` (configuration not stated), the max response, negative = inhibition was -11.2% (inactive). On to `Cc1cc(C)cc(NC(=O)CSc2oc(-c3ccccc3)nc2S(=O)(=O)c2ccc(Cl)cc2)c1`, for which the max response, negative = inhibition is -6.39% (inactive). Turning to `CCOC(=O)c1c(NC(=O)/C=C/c2ccc(OC)cc2)sc2c1CCC(C)C2` (configuration not stated), the max response, negative = inhibition was -18.7% (inactive). The same measure, in the same setting: as for `N#C/C(=C1\CCCN1)c1nc(-c2ccccc2)cs1`, the figure is -17.6% (inactive); as for `CC1(c2cccc([N+](=O)[O-])c2)CC(C)(C)N(C(=O)c2ccccc2)c2ccccc21` (configuration not stated), -29.1% (inactive); as for `COCCn1c(SCC(=O)Nc2ccc3c(c2)CCC3)nc2ccccc2c1=O`, 7.57% (inactive). For `O=C(O)c1c(CNCc2cccc(F)c2)c2ccccc2n1Cc1ccccc1`, the max response, negative = inhibition is 0.0489% (inactive). For the molecule `COc1ccc(C(=O)Nc2ccccc2C(=O)N/N=C/c2ccccc2OC)cc1`, the Potency is 25.1 µM (active). As for `Cc1noc2ncnc(NCc3ccccc3Cl)c12`, the max response, negative = inhibition was -9.31% (inactive). As to `Cc1ccc(C)c(NC(=O)C(OC(=O)c2ccc(C)s2)c2ccccc2)c1` (configuration not stated), the max response, negative = inhibition was 12.2% (inactive). As for `Cc1ccc(N2CCN(C(=O)CCc3c(C)nc4c(c3C)c(=O)n(C)c(=O)n4C)CC2)c(C)c1`, the max response, negative = inhibition was 6.51% (inactive). The same measure, in the same setting: for `Cc1cccc(CNC(=O)c2cnc3sc(N4CCCCC4)nn3c2=O)c1` the value was 13.2% (inactive); for `CC(C)CN(C(=O)c1cccc(S(=O)(=O)N2CCCCC2)c1)C1CCS(=O)(=O)C1` (configuration not stated), 5.95% (inactive); for `COc1ccc(-c2nnc(SCc3cccnc3)o2)cc1`, 15.4% (inactive). Same read-out and setting: for `Cc1cccc(CSc2nc3ccncc3n2Cc2ccc(C(=O)O)cc2)c1` the value was -13.3% (inactive). On the same count and under the same terms, for `O=C(CCc1nc2ccccc2c(=O)[nH]1)OCC(=O)c1cccc(Cl)c1` the value was -3.88% (inactive). Consider `Cc1cc(C)cc(NC(=O)CSc2nc3nccnc3c(=O)n2CCc2c[nH]c3ccccc23)c1`, for which the max response, negative = inhibition was -2.15% (inactive). The same measure, in the same setting: as for `COc1ccc(-c2nn3c(=O)cc(CN4CCN(C(=O)c5ccc(OC)c(OC)c5)CC4)nc3s2)cc1`, the figure is -11% (inactive). As to `Cc1ccc(C)c(Cn2c(=O)n(CCC(=O)NCc3ccc4c(c3)OCO4)c(=O)c3sccc32)c1`, the max response, negative = inhibition was -5.68% (inactive).
